From PubChem BioAssay (Tox21)
Inconclusive results are not listed. A call without a number means that no potency is given here. Calls of active or inactive are those of the source. Calls come from the whole dose curve.

Molecular target: Acetylcholinesterase (Homo sapiens) (UniProt P22303)
Assay: Acetylcholinesterase (AChE) small molecule antagonists: enzyme-based qHTS assay (AID 1347397); note: nearly all actives have a fitted effect of over 55% in size
Conditions: Potency: AChE enzyme activity inhibition; series mostly up to 115 µM
How it was run: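 First, recombinant human AChE (50 mU/mL as dispensed) received test compound or DMSO. Second, plates stood 30 min at room temperature. Third, DTNB and acetylthiocholine were added, followed by 10 min at room temperature and colorimetric detection.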

Acetylcholinesterase (Homo sapiens), sequence (P22303 whole entry, looked up): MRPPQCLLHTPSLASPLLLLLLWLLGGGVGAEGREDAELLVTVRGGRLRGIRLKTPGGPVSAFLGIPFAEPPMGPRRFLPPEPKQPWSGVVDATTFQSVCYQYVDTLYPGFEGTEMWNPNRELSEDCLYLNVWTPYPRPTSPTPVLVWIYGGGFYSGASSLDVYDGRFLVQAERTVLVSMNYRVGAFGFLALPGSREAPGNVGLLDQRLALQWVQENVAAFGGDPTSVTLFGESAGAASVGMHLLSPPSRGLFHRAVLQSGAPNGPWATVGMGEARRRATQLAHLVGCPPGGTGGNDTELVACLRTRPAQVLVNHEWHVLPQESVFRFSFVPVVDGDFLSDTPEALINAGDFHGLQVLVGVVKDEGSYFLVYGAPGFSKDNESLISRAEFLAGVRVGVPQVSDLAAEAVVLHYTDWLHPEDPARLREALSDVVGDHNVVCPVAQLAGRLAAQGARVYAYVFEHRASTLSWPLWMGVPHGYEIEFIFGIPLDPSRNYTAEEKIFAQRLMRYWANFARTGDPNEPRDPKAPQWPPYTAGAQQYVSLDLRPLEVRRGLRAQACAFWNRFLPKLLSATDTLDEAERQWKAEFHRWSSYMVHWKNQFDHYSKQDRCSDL

Row | Structure (SMILES) | Potency
1 | CC(=O)CCC(C)=O | inactive
2 | COP(=S)(OC)Oc1ccc([N+](=O)[O-])cc1Cl | inactive
3 | CC(C)N(CCC(C(N)=O)(c1ccccc1)c1ccccn1)C(C)C (configuration not stated) | inactive
4 | C[C@H]1CNCCc2ccc(Cl)cc21 | inactive
5 | O=C(O)C(F)(F)C(F)(F)C(F)(F)C(F)(F)C(F)(F)C(F)(F)C(F)(F)C(F)(F)C(F)(F)C(F)(F)F | inactive
6 | c1ccc(CN2CCNCC2)cc1 | inactive
7 | O=C(Nc1ccccc1)Nc1cnns1 | inactive
8 | CO/C=C(/C(=O)OC)c1ccccc1COc1cccc(C(F)(F)F)n1 | inactive
9 | CNC(C)Cc1ccccc1OC (configuration not stated) | inactive
10 | CC(C)=CCOc1c2occc2cc2ccc(=O)oc12 | inactive
11 | O=S1(=O)OC(c2cc(Br)c(O)c(Br)c2)(c2cc(Br)c(O)c(Br)c2)c2ccccc21 | inactive
12 | CN1C(=O)NC(=O)C(C)(C2=CCCCC2)C1=O (configuration not stated) | inactive
13 | ClCCCCBr | inactive
14 | Cc1ccccc1C(=O)Nc1cccc(OC(C)C)c1 | inactive
15 | COc1ccc(-c2ccccc2)cc1NNC(=O)OC(C)C | inactive
16 | Cl/C=C\Cl | inactive
17 | O=C(O)C(F)(F)C(F)(F)C(F)(F)C(F)(F)C(F)(F)C(F)(F)C(F)(F)C(F)(F)C(F)(F)F | inactive
18 | ClCc1cccc(Cl)c1 | inactive
19 | CC(C)(C)c1cc([N+](=O)[O-])cc([N+](=O)[O-])c1O | inactive
20 | CCCCCCC#N | inactive
21 | S=C=NCc1ccccc1 | inactive
22 | CC(C)(OO)c1ccccc1 | inactive

Molecular target: Acetylcholinesterase (Homo sapiens) (UniProt P22303)
Assay: Acetylcholinesterase (AChE) small molecule antagonists: fluorescence cell-based qHTS assay (AID 1347398); note: nearly all actives have a fitted effect of over 50% in size; note: potency is the fitted concentration of half-maximal effect
Conditions: SH-SY5Y cells; Potency: AChE activity; series mostly up to 115 µM
How it was run: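 Homogeneous quantitative HTS format. SH-SY5Y cells seeded at 2,000 per well settle overnight at 37 C. Compound pretreatment runs 30 min (37 C, 5% CO2); substrate/probe mix then reacts 40 min at RT before reading 490/520 nm.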

Row | Structure (SMILES) | Potency
23 | OC(c1ccc(Cl)cc1)(c1ccc(Cl)cc1)c1cccnc1 | inactive
24 | [CH3][Sn]([CH3])([Cl])[Cl] | inactive
25 | CC(O)(CS(=O)(=O)c1ccc(F)cc1)C(=O)Nc1ccc(C#N)c(C(F)(F)F)c1 (configuration not stated) | inactive
26 | CCCCCCCCCCOC(=O)c1ccccc1C(=O)OCCCCCCCCCC | inactive
27 | N#Cc1ccc(Cl)cc1 | inactive
28 | CCOP(=S)(OCC)SCn1nnc2ccccc2c1=O | 5.64 µM (active)
29 | O=C(CCl)c1ccc(Cl)cc1Cl | inactive
30 | Sc1ccccc1Cl | inactive
31 | CC(c1ccc(O)cc1)(c1ccc(O)cc1)c1ccc(O)cc1 | inactive
32 | Cc1ccccc1CCl | inactive
33 | O=C(Nc1ccccc1)Nc1ccnc(Cl)c1 | inactive
34 | O=[N+]([O-])C(Br)(CO)CO | inactive
35 | COc1nn(CSP(=S)(OC)OC)c(=O)s1 | inactive
36 | CC(=O)CCC(C)=O | inactive
37 | COP(=S)(OC)Oc1ccc([N+](=O)[O-])cc1Cl | inactive
38 | CC(C)N(CCC(C(N)=O)(c1ccccc1)c1ccccn1)C(C)C (configuration not stated) | inactive
39 | C[C@H]1CNCCc2ccc(Cl)cc21 | inactive
40 | O=C(O)C(F)(F)C(F)(F)C(F)(F)C(F)(F)C(F)(F)C(F)(F)C(F)(F)C(F)(F)C(F)(F)C(F)(F)F | inactive

Row | Structure (SMILES) | Potency
41 | c1ccc(CN2CCNCC2)cc1 | inactive
42 | O=C(Nc1ccccc1)Nc1cnns1 | inactive
43 | CO/C=C(/C(=O)OC)c1ccccc1COc1cccc(C(F)(F)F)n1 | inactive
44 | CNC(C)Cc1ccccc1OC (configuration not stated) | inactive
45 | CC(C)=CCOc1c2occc2cc2ccc(=O)oc12 | inactive
46 | O=S1(=O)OC(c2cc(Br)c(O)c(Br)c2)(c2cc(Br)c(O)c(Br)c2)c2ccccc21 | inactive
47 | CN1C(=O)NC(=O)C(C)(C2=CCCCC2)C1=O (configuration not stated) | inactive
48 | ClCCCCBr | inactive
49 | Cc1ccccc1C(=O)Nc1cccc(OC(C)C)c1 | inactive
50 | COc1ccc(-c2ccccc2)cc1NNC(=O)OC(C)C | inactive
51 | Cl/C=C\Cl | inactive
52 | O=C(O)C(F)(F)C(F)(F)C(F)(F)C(F)(F)C(F)(F)C(F)(F)C(F)(F)C(F)(F)C(F)(F)F | inactive
53 | ClCc1cccc(Cl)c1 | inactive
54 | CC(C)(C)c1cc([N+](=O)[O-])cc([N+](=O)[O-])c1O | inactive
55 | CCCCCCC#N | inactive
56 | S=C=NCc1ccccc1 | inactive
57 | CC(C)(OO)c1ccccc1 | inactive

Molecular target: Acetylcholinesterase (Homo sapiens) (UniProt P22303)
Assay: Acetylcholinesterase (AChE) small molecule antagonists: enzyme-based qHTS assay with human liver microsomes (AID 1347399); note: nearly all actives have a fitted effect of over 60% in size; note: potency is the fitted concentration of half-maximal effect
Conditions: Potency: qHTS inhibition; series mostly up to 115 µM
How it was run: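 Recombinant human AChE (50 mU/mL in the enzyme mix) and human liver microsomes (0.25 mg/mL final) were preincubated with compound and NADPH (0.25 mg/mL final) for 30 min at 37 C. Acetylthiocholine/DTNB was then added; thiocholine was read colorimetrically after 10 min at room temperature.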

Row | Structure (SMILES) | Potency
58 | OC(c1ccc(Cl)cc1)(c1ccc(Cl)cc1)c1cccnc1 | inactive
59 | [CH3][Sn]([CH3])([Cl])[Cl] | inactive
60 | CC(O)(CS(=O)(=O)c1ccc(F)cc1)C(=O)Nc1ccc(C#N)c(C(F)(F)F)c1 (configuration not stated) | inactive
61 | CCCCCCCCCCOC(=O)c1ccccc1C(=O)OCCCCCCCCCC | inactive
62 | N#Cc1ccc(Cl)cc1 | inactive
63 | CCOP(=S)(OCC)SCn1nnc2ccccc2c1=O | 0.252 µM (active)
64 | O=C(CCl)c1ccc(Cl)cc1Cl | inactive
65 | Sc1ccccc1Cl | inactive
66 | CC(c1ccc(O)cc1)(c1ccc(O)cc1)c1ccc(O)cc1 | inactive
67 | Cc1ccccc1CCl | inactive
68 | O=C(Nc1ccccc1)Nc1ccnc(Cl)c1 | inactive
69 | O=[N+]([O-])C(Br)(CO)CO | 71 µM (active)
70 | COc1nn(CSP(=S)(OC)OC)c(=O)s1 | inactive
71 | CC(=O)CCC(C)=O | inactive
72 | COP(=S)(OC)Oc1ccc([N+](=O)[O-])cc1Cl | inactive
73 | CC(C)N(CCC(C(N)=O)(c1ccccc1)c1ccccn1)C(C)C (configuration not stated) | inactive
74 | C[C@H]1CNCCc2ccc(Cl)cc21 | inactive
75 | O=C(O)C(F)(F)C(F)(F)C(F)(F)C(F)(F)C(F)(F)C(F)(F)C(F)(F)C(F)(F)C(F)(F)C(F)(F)F | inactive

Row | Structure (SMILES) | Potency
76 | c1ccc(CN2CCNCC2)cc1 | inactive
77 | O=C(Nc1ccccc1)Nc1cnns1 | inactive
78 | CO/C=C(/C(=O)OC)c1ccccc1COc1cccc(C(F)(F)F)n1 | inactive
79 | CNC(C)Cc1ccccc1OC (configuration not stated) | inactive
80 | CC(C)=CCOc1c2occc2cc2ccc(=O)oc12 | inactive
81 | O=S1(=O)OC(c2cc(Br)c(O)c(Br)c2)(c2cc(Br)c(O)c(Br)c2)c2ccccc21 | inactive
82 | CN1C(=O)NC(=O)C(C)(C2=CCCCC2)C1=O (configuration not stated) | inactive
83 | ClCCCCBr | inactive
84 | Cc1ccccc1C(=O)Nc1cccc(OC(C)C)c1 | inactive
85 | COc1ccc(-c2ccccc2)cc1NNC(=O)OC(C)C | inactive
86 | Cl/C=C\Cl | inactive
87 | O=C(O)C(F)(F)C(F)(F)C(F)(F)C(F)(F)C(F)(F)C(F)(F)C(F)(F)C(F)(F)C(F)(F)F | inactive
88 | ClCc1cccc(Cl)c1 | inactive
89 | CC(C)(C)c1cc([N+](=O)[O-])cc([N+](=O)[O-])c1O | inactive
90 | CCCCCCC#N | inactive
91 | S=C=NCc1ccccc1 | inactive
92 | CC(C)(OO)c1ccccc1 | inactive
